This passage reports growth results from PubChem BioAssay (NCI).

Several values for one entry are separate records, joined by “and”; a condition that tells them apart may be missing. Equal values may be shown once. About 83,000 compounds went through this panel and 20% of them were active in at least one assay; those are over-represented in the sample as a whole.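 For each line, cells grew in 96-well plates with the test compound present at a single concentration for 48 hours.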 Activity calls are given as the source filed them. Rule for the calls: active = growth percent below 10; inactive = the rest.

Test systems include RPMI-8226 leukemia; OVCAR-8 ovarian; OVCAR-5 ovarian; OVCAR-4 ovarian; SK-OV-3 ovarian; IGROV1 ovarian; OVCAR-3 ovarian; HS 578T breast; NCI/ADR-RES ovarian; T-47D breast; BT-549 breast; MDA-MB-435 melanoma; SW-620 colon; MCF7 breast; HCT-116 colon; HCC-2998 colon; KM12 colon.
Holding throughout (test): NCI-60 one-dose screen, 48 h (100 = growth as untreated, 0 = no growth, -100 = all killed)
What all share (details): 10 µM unless noted

As to `COc1cc(C2c3cc4c(cc3C(OC(=O)C[n+]3ccccc3)C3COC(=O)C23)OCO4)cc(OC)c1OC` (stereo unspecified), the growth was 36.2% (inactive) in the experiment with RPMI-8226 leukemia; 14.7% (inactive) in the experiment on OVCAR-8 ovarian; 54% (inactive) in the experiment with OVCAR-5 ovarian; 41.5% (inactive) in the experiment with OVCAR-4 ovarian; 33% (inactive) with SK-OV-3 ovarian; 16.5% (inactive) in the experiment on IGROV1 ovarian. For the same compound, the growth in the experiment with OVCAR-3 ovarian was -57.7% (active); in the experiment on HS 578T breast it was 34.7% (inactive); in the experiment on NCI/ADR-RES ovarian it was -3.91% (active); in the experiment with T-47D breast, 94.8% (inactive); in the experiment on BT-549 breast it was 19.8% (inactive); in the experiment on MDA-MB-435 melanoma, -8.6% (active). The growth in the experiment with SW-620 colon was 21.3% (inactive); in the experiment with MCF7 breast, 9.23% (active); with HCT-116 colon, 5.09% (active); with HCC-2998 colon, 13.3% (inactive); with KM12 colon it was -8.66% (active).
With `C=CCN1C(=O)c2ccccc2C1=O`, the growth in the experiment with RPMI-8226 leukemia is 92.9% (inactive); with OVCAR-8 ovarian it was 97.5% (inactive); with OVCAR-5 ovarian, 102% (inactive); in the experiment with OVCAR-4 ovarian it was 107% (inactive); in the experiment with SK-OV-3 ovarian, 105% (inactive); in the experiment on IGROV1 ovarian, 98.7% (inactive). The growth in the experiment with OVCAR-3 ovarian is 110% (inactive); with HS 578T breast, 99.8% (inactive); in the experiment with NCI/ADR-RES ovarian it was 96% (inactive); with T-47D breast, 118% (inactive); in the experiment with BT-549 breast, 96.8% (inactive); with MDA-MB-435 melanoma, 106% (inactive). Besides, the growth is 98.5% (inactive) in the experiment with SW-620 colon, 98.6% (inactive) in the experiment on MCF7 breast, 104% (inactive) in the experiment on HCC-2998 colon and 110% (inactive) in the experiment on KM12 colon.
As for `CC(=O)Oc1ccc(C(c2ccc(OC(C)=O)cc2)c2ccccn2)cc1`, the growth in the experiment with OVCAR-8 ovarian was 48.7% (inactive); with OVCAR-5 ovarian, 109% (inactive) and 27% (inactive); in the experiment on OVCAR-4 ovarian, -9.93% (active) and -15.5% (active); in the experiment with SK-OV-3 ovarian it was 119% (inactive); in the experiment with IGROV1 ovarian, 69% (inactive) and 79.3% (inactive); with OVCAR-3 ovarian it was 61.3% (inactive) and 71% (inactive). For the same compound, the growth in the experiment on HS 578T breast was 31.2% (inactive); in the experiment on NCI/ADR-RES ovarian, 49.9% (inactive) and 34.3% (inactive); in the experiment on T-47D breast it was -15.1% (active) and -18.5% (active); in the experiment on BT-549 breast it was -16.4% (active); in the experiment on MDA-MB-435 melanoma, 110% (inactive) and 103% (inactive); in the experiment with SW-620 colon it was 104% (inactive) and 83.9% (inactive). Besides, the growth is 20.6% (inactive) and 34.8% (inactive) with MCF7 breast; 88.6% (inactive) and 96% (inactive) in the experiment with HCT-116 colon; 70.5% (inactive) in the experiment on HCC-2998 colon; 80% (inactive) and 85% (inactive) in the experiment with KM12 colon.
For the compound `O=C1C=CC[C@H](/C=C/c2ccccc2)O1`, the growth with RPMI-8226 leukemia was -34.8% (active); in the experiment with OVCAR-8 ovarian it was 21.2% (inactive) and 14.4% (inactive); with OVCAR-5 ovarian it was 57.6% (inactive) and 54.9% (inactive); with OVCAR-4 ovarian, 36% (inactive) and 33.6% (inactive); with SK-OV-3 ovarian it was 132% (inactive) and 7.79% (active); with IGROV1 ovarian, -35.5% (active) and 15.7% (inactive). The growth was 1.02% (active) and -41.3% (active) with OVCAR-3 ovarian; 25.4% (inactive) and 19.5% (inactive) in the experiment with HS 578T breast; 34% (inactive) and 28.9% (inactive) in the experiment on NCI/ADR-RES ovarian; 67.9% (inactive) and 9.64% (active) with T-47D breast; 24.9% (inactive) and 4.24% (active) in the experiment with BT-549 breast; 17.5% (inactive) and 4.07% (active) in the experiment with MDA-MB-435 melanoma. For the same compound, the growth with SW-620 colon was 16.4% (inactive) and -39.2% (active); in the experiment with MCF7 breast, 0.837% (active) and 1.92% (active); with HCT-116 colon, 5.79% (active) and -18.5% (active); in the experiment with HCC-2998 colon it was 26.1% (inactive) and 32.3% (inactive); in the experiment with KM12 colon, 43.1% (inactive) and 35.6% (inactive).
As to `O=C1c2ccccc2C(c2ccccc2)C1c1ccccc1` (stereo unspecified), the growth with RPMI-8226 leukemia was 63.4% (inactive); with OVCAR-8 ovarian, 103% (inactive); in the experiment with OVCAR-5 ovarian it was 101% (inactive); in the experiment on OVCAR-4 ovarian, 86.1% (inactive); in the experiment on SK-OV-3 ovarian, 93.5% (inactive); in the experiment on IGROV1 ovarian, 91.1% (inactive). The growth in the experiment on OVCAR-3 ovarian was 105% (inactive); in the experiment with HS 578T breast, 106% (inactive); with NCI/ADR-RES ovarian, 94.8% (inactive); in the experiment with T-47D breast, 82.9% (inactive); in the experiment with BT-549 breast, 131% (inactive); in the experiment on MDA-MB-435 melanoma it was 95.9% (inactive). In addition, the growth in the experiment on SW-620 colon was 90.1% (inactive); in the experiment with HCT-116 colon it was 79.3% (inactive); in the experiment with HCC-2998 colon, 95.4% (inactive); in the experiment on KM12 colon it was 95.1% (inactive).
As to `CN1C2C=CC(=O)C1C1C(=O)N(c3ccccc3)C(=O)C12` (stereo unspecified), the growth is 37.5% (inactive) in the experiment on RPMI-8226 leukemia; 69.9% (inactive) in the experiment with OVCAR-8 ovarian; 102% (inactive) in the experiment with OVCAR-5 ovarian; 76.4% (inactive) in the experiment on OVCAR-4 ovarian; 105% (inactive) in the experiment on SK-OV-3 ovarian; -9.22% (active) with IGROV1 ovarian. Further, the growth is 47.1% (inactive) with OVCAR-3 ovarian; 77.5% (inactive) in the experiment on HS 578T breast; 92.6% (inactive) in the experiment on NCI/ADR-RES ovarian; 68.5% (inactive) in the experiment with T-47D breast; 52.9% (inactive) with BT-549 breast; 80.5% (inactive) with MDA-MB-435 melanoma. Moreover, the growth was 37.3% (inactive) in the experiment with SW-620 colon; 44.5% (inactive) in the experiment with MCF7 breast; 35.9% (inactive) with HCT-116 colon; 113% (inactive) in the experiment on HCC-2998 colon; 56.3% (inactive) in the experiment with KM12 colon.
Turning to `N=C(N=C(N)N)N1CCOCC1`, the growth in the experiment with RPMI-8226 leukemia is 113% (inactive) and 107% (inactive); with OVCAR-8 ovarian it was 105% (inactive) and 106% (inactive); in the experiment on OVCAR-5 ovarian, 99.3% (inactive); with OVCAR-4 ovarian, 95.4% (inactive) and 108% (inactive); with SK-OV-3 ovarian, 101% (inactive) and 104% (inactive); in the experiment with IGROV1 ovarian it was 100% (inactive) and 109% (inactive). Besides, the growth was 114% (inactive) and 107% (inactive) with OVCAR-3 ovarian; 105% (inactive) and 100% (inactive) with HS 578T breast; 105% (inactive) and 98.8% (inactive) in the experiment on NCI/ADR-RES ovarian; 91.2% (inactive) and 95.4% (inactive) in the experiment with T-47D breast; 115% (inactive) and 103% (inactive) with BT-549 breast; 108% (inactive) and 106% (inactive) in the experiment on MDA-MB-435 melanoma. Also, the growth in the experiment on SW-620 colon is 96.3% (inactive) and 103% (inactive); in the experiment on MCF7 breast it was 92.9% (inactive) and 91.5% (inactive); in the experiment with HCT-116 colon, 104% (inactive) and 96.4% (inactive); with HCC-2998 colon, 109% (inactive) and 97.1% (inactive); in the experiment on KM12 colon it was 105% (inactive) and 100% (inactive).
